From PubChem BioAssay
Calls of active or inactive are those of the source.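 How the source made its calls, unless noted: active means inhibition above 20% together with a positive visual image hit; inconclusive means visual image hit but inhibition not above 20%; inactive means no visual image hit.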

What was measured:
[1] = inhibitors of TNFa-induced NFkB p65 translocation, primary screen, imaging, HUVEC, MLSMR starter and 10KST1 sets (AID 438); conditions: HUVEC TNFa-induced p65 nuclear translocation; cell count: measured here: nuclei count (cytotoxicity indicator), at 2.08 µM; inhibition: at 2 µM, stronger effect = higher value, 0% TNFa-plus-vehicle, 100% no-TNFa wells;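 further: compound added about 3h40 before a 20 min TNFalpha stimulation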;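 on inhibition: signal is the nuclear over cytoplasmic p65 intensity ratio per well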
[2] = inhibitors of mutant huntingtin aggregation, primary screen, imaging, exon1htt(103Q)mCFP cells, high-content imaging (AID 483;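 active means visual image review flags a hit and inhibition of aggregation exceeds 20%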;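 further: compound exposure lasted 3 days before fixation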;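 on nuclei count: percent of the per-plate median nuclei count of sample wells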); conditions: exon1htt(103Q)mCFP cell line, aggregate imaging, at 2 µM; inhibition of aggregation: stronger effect = higher value; nuclei count: measured here: cell count, toxicity
[3] = inhibitors of E-selectin induction by TNFa, primary screen, imaging, HUVEC, immunofluorescence, MLSMR starter and 10KST1 sets (AID 487;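 active means visually confirmed hit in the image check and inhibition above 20%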;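 on inhibition: signal is fraction of cell area covered by stained E-selectin grains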;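 on nuclei count: 100% = median nuclei count of all wells on the same plate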); conditions: HUVEC TNFalpha-induced E-selectin immunofluorescence imaging, at 2 µM; inhibition: stronger effect = higher value; nuclei count: measured here: cell number, toxicity
[4] = biological target: Voltage-gated potassium channel subunit beta-2 (Rattus norvegicus) (UniProt P62483); assay: KvBeta enzyme negative modulators, primary screen, biochemical, NADPH fluorescence (AID 622;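 active means fluorescence slope higher than the sample average by over 3 SD, cut at about -0.22 in these data, passing the limit was not always enough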;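 further: slope of raw intensity against log time taken from 70 to 1610 s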); conditions: recombinant KvBeta, 4-cyanobenzaldehyde reduction, at 10 µM, stronger effect = higher value
Chain of Voltage-gated potassium channel subunit beta-2 (Rattus norvegicus) (P62483 whole entry, looked up): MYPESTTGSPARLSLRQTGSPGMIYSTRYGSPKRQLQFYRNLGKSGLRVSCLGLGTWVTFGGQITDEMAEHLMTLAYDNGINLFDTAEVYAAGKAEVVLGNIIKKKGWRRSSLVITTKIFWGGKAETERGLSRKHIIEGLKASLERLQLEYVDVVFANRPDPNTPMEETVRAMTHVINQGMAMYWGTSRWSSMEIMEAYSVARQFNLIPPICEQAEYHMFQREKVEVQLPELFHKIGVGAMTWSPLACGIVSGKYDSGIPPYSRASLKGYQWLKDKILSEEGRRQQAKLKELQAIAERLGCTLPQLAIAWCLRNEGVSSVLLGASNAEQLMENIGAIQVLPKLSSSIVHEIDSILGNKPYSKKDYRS

[5] = biological target: Voltage-gated potassium channel subunit beta-2 (Rattus norvegicus) (UniProt P62483); assay: KvBeta positive modulators, primary screen, biochemical, NADPH fluorescence (AID 623;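 active means NADPH fluorescence slope more negative than the mean of all samples by about 3 SD, 99.7% confidence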;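 further: fluorescence intensity change per second fitted from 20 to 320 s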); conditions: Recombinant KvBeta, NADPH fluorescence decrease slope, 10 min; at 10 µM; stronger effect = lower value
[6] = biological target: Alpha-2C adrenergic receptor (Homo sapiens) (UniProt P18825); assay: modulators of alpha2C/GIRK thallium flux, primary screen, cell-based, HEK293 alpha2C/GIRK1/2 (AID 624;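 active means fluorescence slope after compound addition differing from the mean of all screened samples at 99.7% confidence, in either direction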;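 further: slope of fluorescence ratio to pre-addition baseline per second over 15 to 24 s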); conditions: thallium flux BTC fluorescence, at 10 µM, actives lie on both sides
Chain of Alpha-2C adrenergic receptor (Homo sapiens) (P18825 whole entry, looked up): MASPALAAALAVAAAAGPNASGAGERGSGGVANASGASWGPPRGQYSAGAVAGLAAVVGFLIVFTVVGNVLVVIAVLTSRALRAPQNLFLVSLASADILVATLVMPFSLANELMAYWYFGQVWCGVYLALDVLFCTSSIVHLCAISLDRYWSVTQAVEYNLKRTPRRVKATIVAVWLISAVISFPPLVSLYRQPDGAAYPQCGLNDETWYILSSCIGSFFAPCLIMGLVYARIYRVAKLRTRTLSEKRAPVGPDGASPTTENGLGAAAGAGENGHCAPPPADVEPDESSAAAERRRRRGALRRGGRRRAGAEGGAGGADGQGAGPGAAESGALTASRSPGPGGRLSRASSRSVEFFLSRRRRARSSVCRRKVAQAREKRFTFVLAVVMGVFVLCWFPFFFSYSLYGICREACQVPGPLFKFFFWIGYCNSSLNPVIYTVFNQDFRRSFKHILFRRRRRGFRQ

[7] = inhibitors of Sendai virus-induced IRF3 signaling, primary screen, TLR/RLR signaling modifier project, cell-based, Sendai virus stimulus, luciferase, 10K MLSCN set (AID 602276;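 active means inhibition at or above 50% at 10 µM; inactive means inhibition below 50%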;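 further: firefly luciferase from ISG56 promoter only with Renilla not read in this screen; 0% = Sendai virus plus DMSO and 100% = medium plus DMSO without virus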); conditions: HEK293 RL24 IRF3 luciferase reporter, at 10 µM, stronger effect = higher value
[8] = inhibitors of poly I:C-induced TLR3 signaling, primary screen, cell-based, poly I:C stimulus, luciferase, 10K MLSCN set (AID 602277;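 active means inhibition of the reporter signal at or above 50%; inactive means inhibition below 50%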); conditions: HEK293-TLR3 RL24 IRF3 luciferase reporter, at 10 µM, stronger effect = higher value

Structure (SMILES) | cell count [1] | inhibition [1] | inhibition of aggregation [2] | nuclei count [2] | inhibition [3] | nuclei count [3] | fluorescence slope [4] | NADPH fluorescence slope [5] | slope [6] | inhibition [7] | inhibition [8]
Cc1ccc2c(Cl)cc(Cl)c(OCc3c(C)noc3C)c2n1 | 731 | -1.2% (inactive) | -13.6% (inactive) | 97.3% | -164% (inactive) | 142% | -0.604 (inactive) | 2.6e-05 (inactive) | 0.00543 (inactive) | -17% (inactive) | -0.677% (inactive)
N#CCc1c(C#N)c(N)nc(N2CCN(S(=O)(=O)c3ccccc3)CC2)c1C#N | 349 | 1.3% (inactive) | -7.2% (inactive) | 96.4% | 14.3% (inactive) | 108% | -0.427 (inactive) | -4.2e-05 (inactive) | 0.00665 (inactive) | 11% (inactive) | 34.3% (inactive)
CCOC(=O)c1ccc(S(=O)(=O)Nc2cc(C(C)(C)C)no2)cc1 | 551 | -10.3% (inactive) | 5.8% (inactive) | 108% | -194% (inactive) | 152% | -0.612 (inactive) | 5.6e-06 (inactive) | 0.00811 (inactive) | -7.27% (inactive) | -2.9% (inactive)
CCOC(=O)N1CCN(C(=O)c2ccc3nc4ccsc4c(=O)n3c2)CC1 | 542 | 9.1% (inactive) | -30.4% (inactive) | 65.4% | 12.9% (inactive) | 95.5% | -0.324 (inactive) | -1.8e-05 (inactive) | 0.00717 (inactive) | 14.6% (inactive) | 44.2% (inactive)
CC1CCN(c2c(NCc3ccc(C(=O)N4c5ccccc5CC4C)cc3)c(=O)c2=O)CC1 (stereo not drawn) | 726 | -5.7% (inactive) | 31.5% (inactive) | 104% | -38.2% (inactive) | 105% | -0.572 (inactive) | -3.6e-05 (inactive) | 0.00643 (inactive) | 21.8% (inactive) | 45.8% (inactive)
CCOC(=O)c1ccc2ncc(C(=O)OCC)c(NCCN(C)C)c2c1 | 770 | -3.3% (inactive) | -5.5% (inactive) | 94% | -63.4% (inactive) | 113% | -0.545 (inactive) | -3.1e-05 (inactive) | 0.00656 (inactive) | 10% (inactive) | 44% (inactive)
COc1ccc(NC(=O)CSc2nnc(Cc3cccn3C)n2-c2ccc(F)cc2)cc1OC | 541 | -1.3% (inactive) | -0.2% (inactive) | 92.7% | -59.2% (inactive) | 118% | -0.588 (inactive) | -2.4e-05 (inactive) | 0.00584 (inactive) | 12.2% (inactive) | 27.1% (inactive)
COc1ccc(N(CC(=O)Nc2ccc(F)c(Cl)c2)S(=O)(=O)c2c(C)noc2C)cc1 | 372 | 2.7% (inactive) | -8.2% (inactive) | 99% | -23.6% (inactive) | 104% | -0.425 (inactive) | 1.3e-05 (inactive) | 0.00672 (inactive) | 16.5% (inactive) | 21.7% (inactive)
Cc1ccc(Nc2nc(CSc3nnc(-c4cccs4)o3)cs2)cc1 | 444 | -0.2% (inactive) | 31.6% (inactive) | 110% | 16.3% (inactive) | 113% | -0.408 (inactive) | -1.4e-05 (inactive) | 0.00487 (inactive) | -22% (inactive) | -60.6% (inactive)
C[C@@H]1C[C@H](O)c2cc(Cl)ccc2N1 | 404 | -7.2% (inactive) | 17.5% (inactive) | 97.5% | -39.2% (inactive) | 114% | -0.594 (inactive) | -1.8e-05 (inactive) | 0.0061 (inactive) | 11% (inactive) | 27.1% (inactive)
COc1ccc2[nH]c(=O)c(CN(C(=O)c3cccnc3)c3ccccc3OC)cc2c1 | 466 | -3.3% (inactive) | -3% (inactive) | 114% | -19.8% (inactive) | 113% | -0.449 (inactive) | 1.5e-05 (inactive) | 0.00765 (inactive) | 12.5% (inactive) | 22.6% (inactive)
Cc1cccc(NC(=O)C2CCCN2C(=O)OCC(C)C)c1C (stereo not drawn) | 728 | -6.9% (inactive) | -27.8% (inactive) | 109% | -120% (inactive) | 119% | -0.322 (inactive) | -6.4e-05 (inactive) | 0.00484 (inactive) | 5.88% (inactive) | 14.1% (inactive)
Cc1ccc2c(c1C)NC(=O)C2(O)CC(=O)c1ccc2c(c1)OCO2 (stereo not drawn) | 788 | 0.6% (inactive) | 34.5% (inactive) | 96.2% | -44% (inactive) | 110% | -0.472 (inactive) | -5.3e-05 (inactive) | 0.00591 (inactive) | 11.2% (inactive) | 25.3% (inactive)
Cn1c(=O)c2c(nc(-n3ccnc3)n2C)n(C)c1=O | 311 | -8.5% (inactive) | 14.2% (inactive) | 85.8% | -22.1% (inactive) | 104% | -0.362 (inactive) | 8.4e-06 (inactive) | 0.00573 (inactive) | 15.7% (inactive) | 17.1% (inactive)
Cc1ccc(NC(=O)c2ccccc2F)nc1 | 336 | -8.1% (inactive) | 0.7% (inactive) | 123% | -16.4% (inactive) | 111% | -0.374 (inactive) | -6.3e-05 (inactive) | 0.00526 (inactive) | -16.7% (inactive) | -41.6% (inactive)
S=c1[nH]nc(Cc2ccccc2)n1Cc1ccco1 | 769 | -8% (inactive) | 3% (inactive) | 101% | -2.6% (inactive) | 102% | -0.499 (inactive) | -7e-05 (inactive) | 0.00544 (inactive) | 5.02% (inactive) | 9.76% (inactive)
Cc1ccc(S(=O)(=O)Cn2nnnc2C(C(C)C)N2CCN(C(=O)c3ccco3)CC2)cc1 (stereo not drawn) | 400 | -0.4% (inactive) | 2.5% (inactive) | 100% | 6.9% (inactive) | 101% | -0.405 (inactive) | -4.2e-05 (inactive) | 0.00633 (inactive) | 11.4% (inactive) | 15.4% (inactive)
CC(C)CC(c1nnnn1CC1CCCO1)N1CCN(Cc2ccc3c(c2)OCO3)CC1 (stereo not drawn) | 474 | 1% (inactive) | -18.9% (inactive) | 129% | -21.2% (inactive) | 111% | -0.472 (inactive) | -3.8e-05 (inactive) | 0.00652 (inactive) | -28.6% (inactive) | 25% (inactive)
COC(=O)C1=C(C)Nc2nnnn2C1c1cccs1 (stereo not drawn) | 536 | -8.8% (inactive) | -0.9% (inactive) | 107% | -19.9% (inactive) | 62.5% | -0.599 (inactive) | -6.8e-05 (inactive) | 0.0058 (inactive) | 4.45% (inactive) | 20.5% (inactive)
Cc1ccc(S(=O)(=O)C(C#N)c2nc3ccccc3nc2N2CCCCC2)cc1 (stereo not drawn) | 273 | 10.9% (inactive) | 8.3% (inactive) | 98.6% | -0.3% (inactive) | 103% | -0.364 (inactive) | 2e-06 (inactive) | 0.00764 (inactive) | 11.2% (inactive) | 22.6% (inactive)
Cc1noc(/C=C/N(C)C)c1S(=O)(=O)N1CCCC(C(=O)N2CCc3ccccc32)C1 (stereo not drawn) | 620 | -4% (inactive) | -4.7% (inactive) | 86.6% | -16.5% (inactive) | 95.3% | -0.537 (inactive) | -5.3e-05 (inactive) | 0.00689 (inactive) | 11.8% (inactive) | 45.3% (inactive)
CCOC(=O)C1=C(C)NC2=C(C(=O)CC(C)(C)C2)C1c1ccc(N(C)C)cc1 (stereo not drawn) | 368 | -7.9% (inactive) | 26.1% (inactive) | 104% | -27.4% (inactive) | 116% | -0.491 (inactive) | -8.1e-05 (inactive) | 0.00676 (inactive) | -2.32% (inactive) | 2.28% (inactive)
CCCC(c1nnnn1Cc1ccc(OC)cc1)N1CCN(c2ccccc2OC)CC1 (stereo not drawn) | 257 | 12.3% (inactive) | -3.4% (inactive) | 101% | -14.7% (inactive) | 82.7% | -0.433 (inactive) | -0.000141 (inactive) | 0.00492 (inactive) | 10.6% (inactive) | 23.6% (inactive)
COc1ccc(C2=NO[C@@H]3C(=O)N(c4cccc(C)c4C)C(=O)[C@H]23)cc1OC | 599 | -12.3% (inactive) | 10% (inactive) | 91.7% | -41.7% (inactive) | 105% | -0.588 (inactive) | -4.9e-05 (inactive) | 0.00915 (inactive) | -20.9% (inactive) | -5.53% (inactive)
COCC(C)NC(=O)NC(=O)c1ccc(Cl)cc1 (stereo not drawn) | 715 | 0.4% (inactive) | 10.2% (inactive) | 100% | -67.6% (inactive) | 98.3% | -0.476 (inactive) | 2.1e-05 (inactive) | 0.00585 (inactive) | 14.1% (inactive) | 12.5% (inactive)
Cn1cc(Cl)c(C(=O)NC2CCCC2)n1 | 452 | -8.5% (inactive) | 26.8% (inactive) | 64.4% | -25.2% (inactive) | 104% | -0.594 (inactive) | -3.1e-05 (inactive) | 0.00694 (inactive) | -2.09% (inactive) | 4.05% (inactive)
COc1cccc2sc(NC(=O)c3ccc(S(=O)(=O)N4CCOCC4)cc3)nc12 | 357 | 0.5% (inactive) | 8.5% (inactive) | 74.7% | -21% (inactive) | 104% | -0.289 (inactive) | -2.5e-05 (inactive) | 0.00479 (inactive) | 10.2% (inactive) | 9.3% (inactive)
COC(=O)Cc1cc(=O)[nH]c(Nc2nc3ccccc3o2)n1 | 354 | -1.4% (inactive) | -11.1% (inactive) | 108% | -125% (inactive) | 112% | -0.268 (inactive) | -3.1e-06 (inactive) | 0.00603 (inactive) | -2.52% (inactive) | -64.7% (inactive)
